Data as given in PubChem BioAssay AID1159580 (chemical genetic matrix, 2015).
Several values for one entry are separate records, joined by “and”; a condition that tells them apart may be missing. Equal values may be shown once. Hit rate of the full screen: of about 5,500 compounds, about 2,000 (36%) were called active. Inconclusive results (about 18%) are left out. Rule as the data show it: active = normalized growth mostly below about 0.91 (no sharp cut-off); inconclusive = no clear call, values can overlap the other calls; inactive = mostly above about 0.92. This is one part of the list.

Assay: chemical genetic growth profiling, strain panel (AID 1159580);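 also: tested at 20 µM; growth read once vehicle control cultures reached saturation at 30 °C; 1 = growth at the plate median or of vehicle wells; lower values mean less growth of the strain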
Conditions: growth OD

Measured: normalized growth

CCCn1c(=O)c2[nH]c(C3CCCC3)nc2n(CCC)c1=O
inactive: S. cerevisiae deletion strains, locus YJR043C, strain POL32, stronger effect = lower value 0.989 | S. cerevisiae deletion strains, locus YJR075W, strain HOC1, stronger effect = lower value 0.968 and 0.985 | S. cerevisiae deletion strains, locus YKL009W, strain mrt4, stronger effect = lower value 0.966 | S. cerevisiae deletion strains, locus YKL068W, stronger effect = lower value 0.965 | S. cerevisiae deletion strains, locus YKL085W, strain MDH1 (second series), stronger effect = lower value 0.994 | S. cerevisiae deletion strains, locus YKL085W, strain MDH1, stronger effect = lower value 0.994 | S. cerevisiae deletion strains, locus YKL160W, strain elf1, stronger effect = lower value 0.996 | S. cerevisiae deletion strains, locus YKL190W, strain CNB1, stronger effect = lower value 0.981 | S. cerevisiae deletion strains, locus YKR001C, strain vps1, stronger effect = lower value 0.964 | S. cerevisiae deletion strains, locus YKR026C, strain gcn3, stronger effect = lower value 0.998 | S. cerevisiae deletion strains, locus YKR091W, strain srl3, stronger effect = lower value 0.982 | S. cerevisiae deletion strains, locus YLL001W, strain dnm1, stronger effect = lower value 0.986 | S. cerevisiae deletion strains, locus YLL026W, stronger effect = lower value 0.974 | S. cerevisiae deletion strains, locus YLL041C, strain sdh2, stronger effect = lower value 0.979 | S. cerevisiae deletion strains, locus YLR027C, strain aat2, stronger effect = lower value 0.987 | S. cerevisiae deletion strains, locus YLR039C, strain RIC1, stronger effect = lower value 0.881 | S. cerevisiae deletion strains, locus YLR058C, strain SHM2, stronger effect = lower value 0.982 | S. cerevisiae deletion strains, locus YLR102C, strain apc9, stronger effect = lower value 0.957 | S. cerevisiae deletion strains, locus YLR221C, strain rsa3, stronger effect = lower value 1 | S. cerevisiae deletion strains, locus YLR258W, strain gsy2, stronger effect = lower value 0.963 | S. cerevisiae deletion strains, locus YLR262C, strain YPT6 (second series), stronger effect = lower value 0.965 | S. cerevisiae deletion strains, locus YLR262C, strain YPT6, stronger effect = lower value 0.854 | S. cerevisiae deletion strains, locus YLR268W, strain sec22, stronger effect = lower value 0.957 | S. cerevisiae deletion strains, locus YLR320W, strain mms22, stronger effect = lower value 0.974 | S. cerevisiae deletion strains, locus YLR330W, strain CHS5, stronger effect = lower value 0.98 | S. cerevisiae deletion strains, locus YLR342W, strain FKS1 (second series), stronger effect = lower value 0.979 | S. cerevisiae deletion strains, locus YLR342W, strain FKS1, stronger effect = lower value 0.987 | S. cerevisiae deletion strains, locus YLR357W, strain rsc2, stronger effect = lower value 0.986 | S. cerevisiae deletion strains, locus YLR370C, strain arc18, stronger effect = lower value 0.986 | S. cerevisiae deletion strains, locus YLR371W, strain rom2, stronger effect = lower value 0.951 | S. cerevisiae deletion strains, locus YLR384C, strain iki3, stronger effect = lower value 0.995 | S. cerevisiae deletion strains, locus YLR418C, strain cdc73, stronger effect = lower value 1.01 | S. cerevisiae deletion strains, locus YML016C, strain PPZ1, stronger effect = lower value 0.992 | S. cerevisiae deletion strains, locus YML032C, strain rad52, stronger effect = lower value 0.959 | S. cerevisiae deletion strains, locus YML120C, strain ndi1, stronger effect = lower value 0.997 | S. cerevisiae deletion strains, locus YML124C, strain tub3, stronger effect = lower value 0.972 | S. cerevisiae deletion strains, locus YMR058W, strain fet3, stronger effect = lower value 1 | S. cerevisiae deletion strains, locus YMR078C, strain ctf18, stronger effect = lower value 0.972 | S. cerevisiae deletion strains, locus YMR125W, strain sto1, stronger effect = lower value 0.994 | S. cerevisiae deletion strains, locus YMR129W, stronger effect = lower value 0.968 | S. cerevisiae deletion strains, locus YMR205C, strain PFK2, stronger effect = lower value 0.967 | S. cerevisiae deletion strains, locus YMR223W, strain ubp8, stronger effect = lower value 0.97 | S. cerevisiae deletion strains, locus YMR231W, strain pep5, stronger effect = lower value 0.994 | S. cerevisiae deletion strains, locus YMR263W, strain SAP30, stronger effect = lower value 0.993 | S. cerevisiae deletion strains, locus YMR307W, strain GAS1, stronger effect = lower value 0.947 | S. cerevisiae deletion strains, locus YNL067W, strain RPL9B, stronger effect = lower value 0.986 | S. cerevisiae deletion strains, locus YNL071W, strain lat1, stronger effect = lower value 0.997 | S. cerevisiae deletion strains, locus YNL128W, strain TEP1, stronger effect = lower value 1 | S. cerevisiae deletion strains, locus YNL153C, strain GIM3, stronger effect = lower value 0.998 and 0.965 | S. cerevisiae deletion strains, locus YNL175C, strain NOP13, stronger effect = lower value 0.977 | S. cerevisiae deletion strains, locus YNL197C, strain WHI3, stronger effect = lower value 0.976 | S. cerevisiae deletion strains, locus YNL209W, strain ssb2, stronger effect = lower value 0.994 | S. cerevisiae deletion strains, locus YNL224C, strain SQS1, stronger effect = lower value 0.975 | S. cerevisiae deletion strains, locus YNL233W, strain BNI4, stronger effect = lower value 0.991 | S. cerevisiae deletion strains, locus YNL248C, strain rpa49, stronger effect = lower value 0.992 | S. cerevisiae deletion strains, locus YNL250W, strain rad50, stronger effect = lower value 0.973 | S. cerevisiae deletion strains, locus YNL271C, strain bni1, stronger effect = lower value 0.974 | S. cerevisiae deletion strains, locus YNL298W, strain CLA4, stronger effect = lower value 0.972 | S. cerevisiae deletion strains, locus YNL307C, strain MCK1, stronger effect = lower value 0.97 | S. cerevisiae deletion strains, locus YNL322C, strain KRE1 (second series), stronger effect = lower value 0.986 | S. cerevisiae deletion strains, locus YNL322C, strain KRE1, stronger effect = lower value 0.984 and 0.987 | S. cerevisiae deletion strains, locus YNR049C, strain mso1, stronger effect = lower value 0.984 | S. cerevisiae deletion strains, locus YNR052C, strain pop2, stronger effect = lower value 0.975 | S. cerevisiae deletion strains, locus YOL006C, strain TOP1, stronger effect = lower value 0.986 | S. cerevisiae deletion strains, locus YOL012C, strain htz1 0.878 | S. cerevisiae deletion strains, locus YOL147C, strain pex11, stronger effect = lower value 0.962 | S. cerevisiae deletion strains, locus YOR001W, strain rrp6, stronger effect = lower value 0.995 | S. cerevisiae deletion strains, locus YOR061W, strain CKA2, stronger effect = lower value 0.995 | S. cerevisiae deletion strains, locus YOR069W, strain VPS5, stronger effect = lower value 0.989 | S. cerevisiae deletion strains, locus YOR070C, strain gyp1, stronger effect = lower value 0.993 | S. cerevisiae deletion strains, locus YOR080W, strain dia2, stronger effect = lower value 0.984 | S. cerevisiae deletion strains, locus YOR083W, strain WHI5 (second series), stronger effect = lower value 0.989 | S. cerevisiae deletion strains, locus YOR083W, strain WHI5, stronger effect = lower value 1.01 | S. cerevisiae deletion strains, locus YOR106W, strain vam3, stronger effect = lower value 0.996 | S. cerevisiae deletion strains, locus YOR136W, strain idh2, stronger effect = lower value 0.954 | S. cerevisiae deletion strains, locus YOR144C, strain elg1, stronger effect = lower value 0.965 | S. cerevisiae deletion strains, locus YOR184W, strain ser1, stronger effect = lower value 0.955 | S. cerevisiae deletion strains, locus YOR265W, strain rbl2, stronger effect = lower value 0.991 | S. cerevisiae deletion strains, locus YOR270C, strain vph1, stronger effect = lower value 0.998 | S. cerevisiae deletion strains, locus YOR290C, strain snf2, stronger effect = lower value 0.923 | S. cerevisiae deletion strains, locus YOR316C, strain cot1, stronger effect = lower value 0.977 | S. cerevisiae deletion strains, locus YPL051W, strain arl3, stronger effect = lower value 0.987 | S. cerevisiae deletion strains, locus YPL055C, strain LGE1, stronger effect = lower value 0.976 | S. cerevisiae deletion strains, locus YPL078C, strain atp4, stronger effect = lower value 0.994 | S. cerevisiae deletion strains, locus YPL106C, strain sse1, stronger effect = lower value 0.976 | S. cerevisiae deletion strains, locus YPL240C, strain hsp82, stronger effect = lower value 0.983 | S. cerevisiae deletion strains, locus YPL241C, strain CIN2, stronger effect = lower value 0.954 and 1.01 | S. cerevisiae deletion strains, locus YPR119W, strain clb2, stronger effect = lower value 0.967 | S. cerevisiae deletion strains, locus YPR141C, strain kar3, stronger effect = lower value 0.977 | S. cerevisiae deletion strains, locus YPR163C, strain tif3, stronger effect = lower value 0.969 | S. cerevisiae deletion strains, locus YPR167C, strain met16, stronger effect = lower value 0.982 | S. cerevisiae deletion strains, strain wtn01, stronger effect = lower value 0.98 | S. cerevisiae strains, strain wild type, stronger effect = lower value 0.981
